Inconclusive results are not listed. Entries that show only a call come without a potency. Active and inactive are the calls of the source. Unless noted, calls come from the whole dose curve; as a rule, active = well fitted inhibition curve with a large enough effect; inconclusive = small, poorly fitted or top-dose-only effect; inactive = flat fitted curve, though single readings scatter.
What was measured:
[1] = S16 Schwann cell PMP22 intronic element beta-lactamase assay (AID 624044; calls by dose curve; note: nearly all actives have a fitted effect of over 15% in size); conditions: S16 rat Schwann cells, PMP22 element beta-lactamase FRET, 24 h; ratio activity, negative = inhibition: at 38.3 µM (top of the series)
How it was run: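 Rat S16 Schwann cells with beta-Lac driven by a PMP22 intronic element, compound-treated 24 h at 37 °C. LiveBLAzer FRET B/G read: 460 nm normalized to potassium clavulanate vs DMSO; 535 nm FRET as viability; concentration-effect curves classified.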

AA1029 = test: qHTS profiling for inhibitors of Plasmodium falciparum proliferation (AID 504749); note: nearly all actives have a fitted effect of over 60% in size; conditions: P. falciparum in erythrocytes, SYBR Green DNA, 72 h; series mostly up to 28.7 µM
How it was run: (§1)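 Parasite proliferation within erythrocytes, 72 h exposure. Endpoint: SYBR Green I fluorescence after overnight lysis at room temperature. Controls: 0.29 uM artemisinin, DMSO.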

CP185 = test: as above; conditions: P. falciparum in erythrocytes, SYBR Green DNA, 72 h; series mostly up to 28.7 µM
How it was run: as §1

CP194 = test: as above; conditions: P. falciparum in erythrocytes, SYBR Green DNA, 72 h; series mostly up to 28.7 µM
How it was run: as §1

CP215 = test: as above; conditions: P. falciparum in erythrocytes, SYBR Green DNA, 72 h; series mostly up to 28.7 µM
How it was run: as §1

CP238 = test: as above; conditions: P. falciparum in erythrocytes, SYBR Green DNA, 72 h; series mostly up to 28.7 µM
How it was run: as §1

CP256 = test: as above; conditions: P. falciparum in erythrocytes, SYBR Green DNA, 72 h; series mostly up to 28.7 µM
How it was run: as §1

CP265 = test: as above; conditions: P. falciparum in erythrocytes, SYBR Green DNA, 72 h; series mostly up to 28.7 µM
How it was run: as §1

CP266 = test: as above; conditions: P. falciparum in erythrocytes, SYBR Green DNA, 72 h; series mostly up to 28.7 µM
How it was run: as §1

CP268 = test: as above; conditions: P. falciparum in erythrocytes, SYBR Green DNA, 72 h; series mostly up to 28.7 µM
How it was run: as §1

CP286 = test: as above; conditions: P. falciparum in erythrocytes, SYBR Green DNA, 72 h; series mostly up to 28.7 µM
How it was run: as §1

CP291 = test: as above; conditions: P. falciparum in erythrocytes, SYBR Green DNA, 72 h; series mostly up to 28.7 µM
How it was run: as §1

CP305 = test: as above; conditions: P. falciparum in erythrocytes, SYBR Green DNA, 72 h; series mostly up to 28.7 µM
How it was run: as §1

DFO2036 = test: as above; conditions: P. falciparum in erythrocytes, SYBR Green DNA, 72 h; series mostly up to 28.7 µM
How it was run: as §1

DIV17 = test: as above; conditions: P. falciparum in erythrocytes, SYBR Green DNA, 72 h; series mostly up to 28.7 µM
How it was run: as §1

DIV30 = test: as above; conditions: P. falciparum in erythrocytes, SYBR Green DNA, 72 h; series mostly up to 28.7 µM
How it was run: as §1

JCK = test: as above; conditions: P. falciparum in erythrocytes, SYBR Green DNA, 72 h; series mostly up to 28.7 µM
How it was run: as §1

N140 = test: as above; conditions: P. falciparum in erythrocytes, SYBR Green DNA, 72 h; series mostly up to 28.7 µM
How it was run: as §1

PC15 = test: as above; conditions: P. falciparum in erythrocytes, SYBR Green DNA, 72 h; series mostly up to 28.7 µM
How it was run: as §1

TAB109 = test: as above; conditions: P. falciparum in erythrocytes, SYBR Green DNA, 72 h; series mostly up to 28.7 µM
How it was run: as §1
Potency is the fitted concentration of half-maximal effect.

Structure (SMILES)	Potency [1]	Potency (AA1029)	Potency (CP185)	Potency (CP194)	Potency (CP215)	Potency (CP238)	Potency (CP256)	Potency (CP265)	Potency (CP266)	Potency (CP268)	Potency (CP286)	Potency (CP291)	Potency (CP305)	Potency (DFO2036)	Potency (DIV17)	Potency (DIV30)	Potency (JCK)	Potency (N140)	Potency (PC15)	Potency (TAB109)
CC(=O)O[C@]1(C(C)=O)CCC2C3CCC4=CC(=O)CCC4(C)C3(F)C(O)CC21C (stereo partly drawn)	inactive	inactive	inactive	inactive	inactive	inactive	inactive	inactive	inactive	inactive	inactive	inactive	inactive	inactive	inactive	inactive	inactive	inactive	inactive	inactive
Clc1ccc(CS[C@@H](Cn2ccnc2)c2ccc(Cl)cc2Cl)cc1	inactive	3.55 µM (active)	3.98 µM (active)	5.1 µM (active)				3.16 µM (active)			3.55 µM (active)	5.73 µM (active)		3.16 µM (active)	5.1 µM (active)	3.22 µM (active)		1.41 µM (active)	3.55 µM (active)	3.55 µM (active)
C[C@]12CC[C@@H]3c4ccc(O)cc4CC[C@H]3[C@@H]1CCC2OC(=O)CCC1CCCC1 (stereo partly drawn)	inactive	inactive	inactive	inactive	inactive	inactive	inactive	inactive	inactive	inactive		inactive	inactive	inactive	inactive	inactive	inactive	inactive		inactive
C#C[C@@]1(O)CC[C@@H]2[C@H]3CCC4=C/C(=N\O)CC[C@H]4[C@@H]3CC[C@]21CC		inactive	inactive		inactive	inactive	inactive	inactive	inactive	inactive	inactive	inactive	inactive	inactive	inactive	inactive	inactive	inactive	inactive	inactive
CC(C)CCCC(C)C1CC(=O)C2=C3CCC4CC(O)CCC4(C)C3CCC21C (stereo not drawn)	inactive	inactive	inactive	inactive	inactive	inactive	inactive	inactive	inactive	inactive		inactive	inactive	inactive	inactive	inactive	inactive	inactive	inactive	inactive
C[C@@H]1CC2C3CCC4=CC(=O)C=C[C@]4(C)[C@@]3(F)[C@@H](O)C[C@]2(C)[C@@]1(O)C(=O)COC(=O)c1cccc(S(=O)(=O)O)c1 (stereo partly drawn)		inactive	inactive	inactive	inactive	inactive	inactive	inactive	inactive	inactive	inactive	inactive	inactive	inactive	inactive	inactive	inactive	inactive	inactive	inactive
C[C@]12C=CC(=O)N[C@@H]1CC[C@@H]1C2CC[C@]2(C)C(C(=O)Nc3cc(C(F)(F)F)ccc3C(F)(F)F)CC[C@@H]12 (stereo partly drawn)	inactive	inactive	inactive	inactive		inactive	inactive	inactive	inactive		6.31 µM (active)			inactive		inactive		inactive	inactive	inactive
CC(=O)CC(c1ccccc1)C1C(=O)Oc2ccccc2C1=O (stereo not drawn)	inactive	inactive	inactive	inactive	inactive	inactive	inactive	inactive	inactive	inactive	inactive	inactive	inactive	inactive	inactive	inactive	inactive	inactive	inactive	inactive
CCC1OC(=O)C[C@H](O)C(C)[C@@H](O[C@@H]2OC(C)C(O)C(N(C)C)C2O)C(CCN2CC(C)CC(C)C2)CC(C)C(=O)/C=C/C(C)=C\[C@@H]1COC1OC(C)C(O)C(OC)C1OC (stereo partly drawn)							8.91 µM (active)				5.62 µM (active)							10 µM (active)	inactive	4.47 µM (active)
O=C1Oc2ccccc2C(=O)C1C(CC(O)c1ccc(-c2ccc(Br)cc2)cc1)c1ccccc1 (stereo not drawn)	inactive	inactive	inactive	inactive	inactive	inactive		inactive	inactive	inactive	inactive	inactive	inactive			inactive		inactive	inactive	inactive
Cc1cnc(NC(=O)C2C(=O)c3ccccc3S(=O)(=O)N2C)s1 (stereo not drawn)	inactive	inactive	inactive	inactive	inactive	inactive	inactive	inactive		inactive	inactive	inactive	inactive	inactive	inactive	inactive	inactive	inactive	inactive	inactive
CC1OC(OC2C(O)CC(OC3C(O)CC(OC4CCC5(C)C(CCC6C5CCC5(C)C(C7=CC(=O)OC7)CCC65O)C4)OC3C)OC2C)CC(O)C1O (stereo not drawn)		inactive	inactive		inactive	inactive	inactive	inactive	inactive	inactive	inactive	inactive	inactive	inactive		inactive	inactive	inactive		inactive
CC1CCC(O)C/C1=C\C=C1/CCCC2(C)C1CCC2C(C)/C=C/C(C)C(C)C (stereo not drawn)		inactive	inactive	inactive	inactive	inactive	inactive	inactive	inactive	inactive	inactive	inactive	inactive	inactive			inactive		inactive	inactive
C[N+]12CCCC[C@@H]1CCC(=C(c1cccs1)c1cccs1)C2 (stereo partly drawn)	inactive	8.91 µM (active)	8.91 µM (active)		15.1 µM (active)					15.1 µM (active)	6.31 µM (active)	15.1 µM (active)	10.7 µM (active)	10 µM (active)	10.7 µM (active)	12 µM (active)	10 µM (active)	12.6 µM (active)		2.51 µM (active)
CC1=C(C/C=C(\C)CCCC(C)CCCC(C)CCCC(C)C)C(=O)c2ccccc2C1=O (stereo not drawn)	inactive		inactive	inactive	inactive	inactive	inactive		inactive	inactive			inactive	inactive	inactive	inactive	inactive			
COc1cc(/C=C2\CCC/C(=C\c3ccc(O)c(OC)c3)C2=O)ccc1O	25.1 µM (active)	12.6 µM (active)	11.2 µM (active)		15.1 µM (active)	10 µM (active)		14.1 µM (active)						11.2 µM (active)	9.53 µM (active)	8.49 µM (active)	10 µM (active)	11.2 µM (active)	12.6 µM (active)	12.6 µM (active)
OC[C@@H](O)C(O[C@@H]1O[C@@H](CO)[C@H](O)[C@H](O)[C@H]1O)[C@H](O)[C@@H](O)CO (stereo partly drawn)	inactive	inactive	inactive	inactive	inactive	inactive	inactive	inactive	inactive	inactive	inactive	inactive	inactive	inactive	inactive	inactive	inactive	inactive	inactive	inactive

Reference: PubChem BioAssay (NCATS)
